# Rows were chosen to be rich in hits. Some 1.4% of all compounds tested hit in one or more screens of this group.
# hERG WT inh: inhibitors of human wildtype KCNH2 potassium channel; Q12809; U2OS, BacMam KCNH2, thallium flux FluxOr; active compounds read low; activity change, % at 1.84 µM; 340,000 compounds, 0.37% hits;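 active means maximum activity change below -70%; inconclusive means maximum activity change between -70% and -50%; inactive means maximum activity change above -50%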; further: on the % scale 0 is the no-effect control and ±100 the full control effect
#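 U2OS cells were transduced with wild-type KCNH2 virus (2.03 x 10^8 / mL) for 4 h at room temperature, then cultured overnight at 37 C. Thallium flux was read with FluxOr dye. Rate constants were normalized to DMSO controls.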
# EPAC1 agonist: activates human EPAC1 exchange factor; O95398; EPAC1 agonist qHTS, biochemical assay; response scale: 100% = response to 6.5 mM cAMP; Potency, µM (titrated, usually from 154 µM), without a hit: at the top dose activation, actives largely listed as activators; 360,000 compounds, 0.073% hits; AID 720707; further: potency means the concentration at half of the fitted maximal effect; nearly all actives have a fitted effect of over 60% in size
# Target sequence (O95398 whole entry, looked up): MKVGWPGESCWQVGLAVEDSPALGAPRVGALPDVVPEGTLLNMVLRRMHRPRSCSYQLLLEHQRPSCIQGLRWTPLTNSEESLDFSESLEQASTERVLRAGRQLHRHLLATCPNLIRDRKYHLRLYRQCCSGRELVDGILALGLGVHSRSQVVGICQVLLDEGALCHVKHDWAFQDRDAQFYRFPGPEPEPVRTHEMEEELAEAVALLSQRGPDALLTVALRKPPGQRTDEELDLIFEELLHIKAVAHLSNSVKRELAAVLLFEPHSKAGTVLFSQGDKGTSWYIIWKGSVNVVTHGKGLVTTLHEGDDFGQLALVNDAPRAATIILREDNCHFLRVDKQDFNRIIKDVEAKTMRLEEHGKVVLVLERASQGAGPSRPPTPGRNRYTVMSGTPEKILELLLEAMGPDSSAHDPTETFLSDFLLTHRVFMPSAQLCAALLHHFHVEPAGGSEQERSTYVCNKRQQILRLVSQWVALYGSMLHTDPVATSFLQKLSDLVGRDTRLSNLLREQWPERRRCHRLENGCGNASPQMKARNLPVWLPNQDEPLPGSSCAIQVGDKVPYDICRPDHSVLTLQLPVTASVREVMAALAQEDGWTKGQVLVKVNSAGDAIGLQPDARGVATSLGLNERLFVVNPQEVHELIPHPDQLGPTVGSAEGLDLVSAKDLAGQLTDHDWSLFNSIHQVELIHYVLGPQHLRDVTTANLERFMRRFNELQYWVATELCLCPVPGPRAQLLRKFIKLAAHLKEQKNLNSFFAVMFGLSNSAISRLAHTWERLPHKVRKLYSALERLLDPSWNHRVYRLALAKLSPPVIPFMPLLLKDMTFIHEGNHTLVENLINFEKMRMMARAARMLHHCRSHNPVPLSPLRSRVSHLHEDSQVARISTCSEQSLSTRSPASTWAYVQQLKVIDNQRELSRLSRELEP
#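 Nucleotide exchange assay: 100 nM EPAC1 with 250 nM Rap1B loaded with BODIPY-GDP and 50 uM GDP, room temperature. Fluorescence (480/540 nm) read every 5 min for 30 min; signal change normalized to 6.5 mM cAMP as full agonist.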
# EPAC1 antag: blocks human EPAC1 exchange factor; O95398; EPAC1 GEF assay, Rap1b-BODIPY-GDP exchange fluorescence; Potency, µM (doses to about 115 µM), for inactives: at the top dose activity change, negative = inhibition, hits mostly inhibitors; 360,000 compounds, 0.14% hits; AID 720709;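 further: potency means the concentration at half of the fitted maximal effect; plate controls were vehicle for no effect and positive control for full effect; nearly all actives have a fitted effect of over 50% in size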
# EPAC2 antag: antagonists of human EPAC2; EPAC2 GEF exchange of Rap1B-BODIPY-GDP, fluorescence; Potency, µM (series often up to 114 µM), inactives show at the top dose activity, negative = inhibition, most hits filed as inhibitors; 360,000 compounds, 0.18% hits; AID 720708; further: potency means the concentration at half of the fitted maximal effect; on the % scale 0 is the no-effect control and ±100 the full control effect; nearly all actives have a fitted effect of over 45% in size
# EPAC2 agonist: EPAC2 (human) agonism | Potency, µM (doses to about 154 µM), without a hit: at the highest dose activation, most hits filed as activators | EPAC2 activation, biochemical qHTS; response scale: 100% = 6.5 mM cAMP response | 360,000 compounds, 0.079% hits; further: potency means the concentration at half of the fitted maximal effect; nearly all actives have a fitted effect of over 50% in size
#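 Guanine nucleotide exchange by EPAC2 is measured as reduced fluorescence of BODIPY-GDP once it is released from 250 nM Rap1B. Plates are read kinetically for 30 min at room temperature; results are scaled to 6.5 mM cAMP.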
# KCNH2 3.1 inh: inhibitors of human KCNH2 3.1 potassium channel isoform; U2OS KCNH2 3.1, thallium flux FluxOr; active compounds read low; activity change, % (tested at about 1.8 µM); 340,000 compounds, 0.95% hits; AID 720553;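 active means maximum activity change below -70%; inconclusive means maximum activity change from -70% to -50%; inactive means maximum activity change above -50%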;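 further: thallium influx rate constant from kinetic fluorescence after stimulation buffer; on the % scale 0 is the no-effect control and ±100 the full control effect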
#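 Kinetic fluorescence (2 min after stimulation buffer) measures Tl+ influx through KCNH2 3.1 expressed by viral transduction in U2OS cells; the rate constant is normalized against DMSO controls serving as positive and negative references.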
# * hit, by the source's call; i = inactive; ? = inconclusive; nt = no result shown; [ ] = another dose, or the depositor's remark. Unless noted, the call rests on the fitted dose curve; in most records, active means well fitted curve in the direction sought with a large enough effect; inconclusive means small, poorly fitted or top-dose-only effect, or another doubt; inactive means no such curve, though single readings can be large; an effect the other way counts as inactive or inconclusive.
SMILES,hERG WT inh,EPAC1 agonist,EPAC1 antag,EPAC2 antag,EPAC2 agonist,KCNH2 3.1 inh
CCN1C(=NCCc2ccc([N+](=O)[O-])cc2)N[C@@H](c2ccccc2)[C@H](C(=O)OC)[C@H]1C,-19,4%,-12%,5%,10%,-93*
CN1CCN(c2ccc(S(=O)(=O)N3CCCCC3)cc2NC(=O)/C=C/c2ccc(OC(F)F)cc2)CC1,54,3%,-27%,-2%,14%,-15
O=C(CCC(=O)N1CCOc2ccc(Cl)cc21)NCCCN1CCC(Cc2ccccc2)CC1,-44,0%,-16%,8%,-2%,-80*
Cc1ccc(SC[C@H](Cc2ccccc2)N2CCN(CC(C)C)CCC2=O)cc1,nt,2%,-20%,-17%,12%,nt
COc1ccc(CN2CCN(Cc3c[nH]c4ccccc34)CC2)c(OC)c1,36,3%,8%,-21%,11%,-102*
COc1ccc(-n2c(SCC(=O)Nc3ccccc3)nnc2-c2ccoc2C)cc1,-9,-13%,-29%,-4%,-18%,-105*
COc1ccccc1OC(=O)Oc1ccccc1OC,1,4%,0%,-10%,11%,27
Cc1ccc(-c2csc3ncn(C(C)C(=O)O)c(=O)c23)cc1 (stereo not given),-11,0%,5%,-2%,18%,-5
O=S(=O)(c1ccc(F)cc1)N1CCN(CC(O)COc2ccccc2F)CC1 (stereo not given),-7,-7%,3%,-2%,-1%,-3
NC(=O)CN1CCN(S(=O)(=O)c2ccc(Br)cc2)CC1,-11,6%,2%,1%,21%,-192*
COc1ccc(-c2cc(C(=O)Nc3cc(Cl)ccc3OC)no2)cc1,-9,-9%,9%,7%,4%,-9
COc1ccc(CN2CCN(Cc3ccc(C)cc3)CC2)c(OC)c1,8,2%,12%,4%,4%,-5
CCC(C)c1ccccc1N1CC(C(=O)Nc2ccc(C)c(S(=O)(=O)N3CCOCC3)c2)CC1=O (stereo not given),-16,-1%,-21%,-1%,-4%,-73*
Cc1cc(S(=O)(=O)N2CCN(CC(=O)N(C)Cc3ccccc3)CC2)ccc1Br,3,63µM*,-11%,-2%,5%,-14
COc1ccccc1N1CCN(C(=S)Nc2ccc3nc(N4CCOCC4)cc(C)c3c2)CC1,18,18%,-17%,-11%,8%,-42
COC(=O)[C@]12CCCCC=C1N(Cc1ccc3c(c1)OCO3)C(=O)[C@H](CC(=O)NCC13CC4CC(CC(C4)C1)C3)C2,nt,0%,-11%,4%,1%,nt
Cn1c(CCN2CCN(c3ccccn3)CC2)nc2cc(NC(=O)COc3ccc(Cl)cc3)ccc21,-17,0%,-6%,-7%,5%,-74*
CCOC(=O)c1ccc(NC(=O)Nc2ccc3c(c2)OCCO3)cc1,-76*,28%,-4%,-10%,12%,25
COc1ccc(C2c3[nH]c4ccccc4c3C[C@H]3C(=O)N(C4CCN(Cc5ccccc5)CC4)CC(=O)N23)cc1OC (stereo not given in full),-18,5%,13%,9%,15%,?
COc1ccc(NC(=O)Nc2ccc3c(c2)C(=O)N([C@H](C)CO)C[C@H](C)[C@@H](CN(C)S(=O)(=O)c2ccccc2)O3)cc1,8,6%,?,7%,7%,-97*
C=CCN(c1ccc(C(=O)Nc2ccc3c(c2)n(C)c(=O)n3C)cc1)S(C)(=O)=O,-284*,-3%,8%,8%,7%,4
COc1ccccc1NS(=O)(=O)c1ccc(OC)c(OC)c1,6,0%,-8%,4%,1%,4
COc1c(F)c(F)c(C(=O)O)c(Nc2ccc(C)cc2C)c1F,23,1%,-15%,-8%,7%,-1
Cc1ccc(OCCn2cc(/C=N/NC(=O)c3ccncc3)c3ccccc32)cc1,-187*,15%,?,-2%,9%,-5
O=C(Nc1ccc2c(c1)OCCO2)C(CCc1ccccc1)N1CCC(Cc2ccccc2)CC1 (stereo not given),nt,6%,-28%,-14%,10%,nt
SMILES,hERG WT inh,EPAC1 agonist,EPAC1 antag,EPAC2 antag,EPAC2 agonist,KCNH2 3.1 inh
CS(=O)(=O)c1ccc(Cl)c(NC(=O)CN2C(=O)C3CCCCC3C2=O)c1 (stereo not given),-21,-5%,16%,23%,3%,3
CC(C)N1CCc2c(sc(NC(=O)c3ccc4ccccc4c3)c2C(N)=O)C1,3,-64%,20%,91%,-83%,-16
CC1CCCCN1CCCNc1ccc(C(CC(N)=O)NC(=O)Cc2cccc3ccccc23)cc1[N+](=O)[O-] (stereo not given),7,7%,-19%,8%,1%,15
COc1ccc(OC)c(NC(=O)C2CCN(S(=O)(=O)c3ccc4c(c3)CC(C)N4C(C)=O)CC2)c1 (stereo not given),-4,-2%,?,-9%,13%,-1
COc1ccc(C(=O)N/N=C\C(C)=C\c2ccccc2)cc1OC,2,8%,-27%,-9%,10%,-98*
CCOc1ccc(CN(C)C(=O)[C@H](C)NC(=O)c2ccco2)cc1OC,0,-5%,8%,8%,-1%,4
COc1ccc(OCC(=O)Nc2c(C(=O)N(CCN(C)C)Cc3ccco3)oc3ccccc23)cc1,?,1%,-3%,4%,5%,-111*
CCCCn1c(N)c(N(CC(C)C)C(=O)C2CCN(S(=O)(=O)c3ccc(C)c(C)c3)CC2)c(=O)[nH]c1=O,1,-11%,50µM*,29%,-7%,6
COc1ccccc1C(CCN(Cc1cccs1)C(C)=O)c1ccco1 (stereo not given),-1,-3%,0%,7%,4%,-74*
C=C1C(=O)OCC2C(C(=O)O)=CC3C(C)C(C)=CC123 (stereo not given),-1,-2%,2%,2%,1%,7
Cn1cc(-c2coc3c(C(=O)NCc4cccs4)cccc23)cn1,nt,3%,4%,-8%,6%,nt
COc1ccc(-c2onc(C)c2-c2cscn2)c(O)c1,-4,2%,-20%,-23%,10%,-1
CCn1c(O)c(N=NC(=O)CNC(=O)/C=C/c2ccccc2)c2ccccc21,2,1%,?,1%,10%,4
CC(=O)Nc1ccc(SC[C@H](Cc2ccccc2)N2CC[C@@H](C(C)(C)C)CCC2=O)cc1,-13,-20%,?,?,-2%,-97*
O=S(=O)(O)c1cc(O)c2c(O)c(N=Nc3cc(Cl)ccc3O)c(S(=O)(=O)O)cc2c1,-6,1%,?,28µM*,-11%,-12
Cc1ccc(-c2cc(C(=O)Nc3cc(C)ccc3C)[nH]n2)c(O)c1,-6,-3%,7%,2%,-4%,-23
Oc1ccc(-c2cnc3c(Nc4cccc(OC(F)(F)C(F)F)c4)nccn23)cc1,nt,-17%,-18%,-19%,-8%,nt
Cc1cc(N2CCN(S(=O)(=O)c3ccc(Cl)cc3)CC2)c2ccccc2n1,?,17%,-2%,-9%,21%,-95*

# Source: PubChem BioAssay (National Center for Advancing Translational Sciences (NCATS))
